Reference: PMC7862700, “An all-to-all approach to the identification of sequence-specific readers for epigenetic DNA modifications on cytosine”

Key:
Assay in all cases: DAPPL (digital affinity profiling via proximity ligation, sequencing); 10 mM Tris-HCl pH 7.5, 50 mM NaCl, 1 mM DTT, 4% glycerol, room temperature, 30 min; GST-TFs on glutathione beads, 16-mer random dsDNA library, 0.1% formaldehyde crosslink after washing; high values mean tight binding
FEV = target: T1, FEV (Homo sapiens, UniProt Q99581 1-238); details: protein: recombinant; tags: N-terminal GST; dsDNA, one strand shown
T1 sequence: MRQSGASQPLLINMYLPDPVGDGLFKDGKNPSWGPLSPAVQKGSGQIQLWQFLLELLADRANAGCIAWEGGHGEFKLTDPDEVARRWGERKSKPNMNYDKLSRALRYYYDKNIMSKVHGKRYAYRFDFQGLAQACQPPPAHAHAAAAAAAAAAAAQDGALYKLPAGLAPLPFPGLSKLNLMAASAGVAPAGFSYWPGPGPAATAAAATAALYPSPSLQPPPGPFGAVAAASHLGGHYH
Method in brief: (§1)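 The binding signal reported is, for every hexamer, its read frequency for a factor over its read frequency for the tag-only sample. Reads came from pools of yeast-expressed, GST-fused human transcription factors on glutathione beads, barcoded with DNA and mixed with that sample, which were incubated with 200 nmole of a random double-stranded 16-mer DNA library in Tris/NaCl/DTT/glycerol buffer at room temperature for 30 min. After washing, the pools were crosslinked with 0.1% formaldehyde, proximity-ligated with BsaI/T4 ligase for 1 h at 37 °C, PCR-amplified and sequenced on an Illumina NextSeq500.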

ETV5 = ETV5 (Homo sapiens, UniProt P41161 1-510); details: protein: recombinant; tags: N-terminal GST; dsDNA, one strand shown
ETV5, sequence (P41161 whole entry): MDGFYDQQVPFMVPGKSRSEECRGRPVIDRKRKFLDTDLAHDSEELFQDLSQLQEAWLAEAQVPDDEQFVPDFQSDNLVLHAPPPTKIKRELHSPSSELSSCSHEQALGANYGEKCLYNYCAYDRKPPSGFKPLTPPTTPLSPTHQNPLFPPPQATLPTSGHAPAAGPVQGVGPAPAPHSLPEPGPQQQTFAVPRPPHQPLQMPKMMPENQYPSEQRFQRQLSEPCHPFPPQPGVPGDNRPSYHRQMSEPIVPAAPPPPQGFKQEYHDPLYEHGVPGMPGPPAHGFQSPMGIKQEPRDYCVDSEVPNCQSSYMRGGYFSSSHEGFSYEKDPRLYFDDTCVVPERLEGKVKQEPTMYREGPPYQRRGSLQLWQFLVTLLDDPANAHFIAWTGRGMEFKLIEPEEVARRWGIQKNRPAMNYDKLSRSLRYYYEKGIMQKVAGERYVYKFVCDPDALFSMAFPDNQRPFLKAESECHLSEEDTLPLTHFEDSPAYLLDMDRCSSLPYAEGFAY
Method in brief: as §1

HSF1 = HSF1 (Homo sapiens, UniProt Q00613 1-529); details: protein: recombinant; tags: N-terminal GST; chain copies: 3; dsDNA, one strand shown
HSF1, sequence (Q00613 whole entry): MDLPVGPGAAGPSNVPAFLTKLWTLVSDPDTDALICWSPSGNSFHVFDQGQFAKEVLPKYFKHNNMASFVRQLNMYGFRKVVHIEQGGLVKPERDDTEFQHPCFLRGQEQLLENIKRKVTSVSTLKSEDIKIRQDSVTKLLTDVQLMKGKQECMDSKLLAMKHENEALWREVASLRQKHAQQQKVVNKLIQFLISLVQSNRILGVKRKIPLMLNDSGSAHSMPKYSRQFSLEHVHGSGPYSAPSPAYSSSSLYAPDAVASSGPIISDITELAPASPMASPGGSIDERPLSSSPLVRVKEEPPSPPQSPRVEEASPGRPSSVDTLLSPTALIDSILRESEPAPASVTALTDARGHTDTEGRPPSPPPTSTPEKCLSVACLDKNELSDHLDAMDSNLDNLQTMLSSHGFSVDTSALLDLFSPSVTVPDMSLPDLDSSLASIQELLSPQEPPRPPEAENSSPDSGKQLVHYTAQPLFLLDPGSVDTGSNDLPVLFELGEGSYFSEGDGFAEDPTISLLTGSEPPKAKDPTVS
Method in brief: as §1

SPIC = target: T2, SPIC (Homo sapiens, UniProt Q8N5J4 1-248); details: protein: recombinant; tags: N-terminal GST; dsDNA, one strand shown
T2 sequence: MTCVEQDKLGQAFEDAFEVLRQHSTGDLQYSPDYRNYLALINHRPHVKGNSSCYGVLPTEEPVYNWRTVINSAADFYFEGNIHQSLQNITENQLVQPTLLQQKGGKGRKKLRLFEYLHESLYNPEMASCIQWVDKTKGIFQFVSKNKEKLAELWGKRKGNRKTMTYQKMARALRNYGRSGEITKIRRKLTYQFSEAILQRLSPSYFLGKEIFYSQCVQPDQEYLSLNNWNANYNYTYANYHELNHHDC
Method in brief: as §1

ELF4 = ELF4 (Homo sapiens, UniProt Q99607 1-663); details: protein: recombinant; tags: N-terminal GST; dsDNA, one strand shown
ELF4, sequence (Q99607 whole entry): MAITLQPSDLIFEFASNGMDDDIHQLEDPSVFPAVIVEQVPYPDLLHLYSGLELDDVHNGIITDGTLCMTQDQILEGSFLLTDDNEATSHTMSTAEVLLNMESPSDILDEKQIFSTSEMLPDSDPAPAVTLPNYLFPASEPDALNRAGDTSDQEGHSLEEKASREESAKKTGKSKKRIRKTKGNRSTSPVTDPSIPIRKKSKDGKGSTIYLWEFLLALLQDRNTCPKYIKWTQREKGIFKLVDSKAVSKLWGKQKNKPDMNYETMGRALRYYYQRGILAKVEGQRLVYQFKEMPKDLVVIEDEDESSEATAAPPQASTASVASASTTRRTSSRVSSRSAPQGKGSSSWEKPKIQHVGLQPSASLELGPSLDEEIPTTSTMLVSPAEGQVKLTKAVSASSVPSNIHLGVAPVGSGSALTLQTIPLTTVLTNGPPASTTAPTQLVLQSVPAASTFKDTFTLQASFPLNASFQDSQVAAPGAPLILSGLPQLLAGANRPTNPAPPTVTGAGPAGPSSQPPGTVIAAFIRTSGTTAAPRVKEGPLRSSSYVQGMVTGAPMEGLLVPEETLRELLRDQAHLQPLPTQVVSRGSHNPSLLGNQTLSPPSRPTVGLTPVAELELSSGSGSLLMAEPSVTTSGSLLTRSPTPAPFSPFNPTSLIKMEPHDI
Method in brief: as §1

ELK4 = target: T3, ELK4 (Homo sapiens, UniProt P28324-2 1-405); details: protein: recombinant; tags: N-terminal GST; dsDNA, one strand shown
T3 sequence: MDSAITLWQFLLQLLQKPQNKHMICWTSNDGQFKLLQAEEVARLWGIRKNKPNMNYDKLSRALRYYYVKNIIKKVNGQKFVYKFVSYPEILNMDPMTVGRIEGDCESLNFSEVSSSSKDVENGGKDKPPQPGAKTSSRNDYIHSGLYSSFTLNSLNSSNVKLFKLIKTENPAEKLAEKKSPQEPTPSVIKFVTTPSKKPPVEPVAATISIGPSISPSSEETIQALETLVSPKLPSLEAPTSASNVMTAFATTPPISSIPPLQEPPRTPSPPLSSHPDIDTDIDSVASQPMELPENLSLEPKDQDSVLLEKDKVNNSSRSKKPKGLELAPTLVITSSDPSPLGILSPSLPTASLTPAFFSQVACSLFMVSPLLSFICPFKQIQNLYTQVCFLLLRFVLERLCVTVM
Method in brief: as §1

ELF3 = target: T4, ELF3 (Homo sapiens, UniProt P78545 1-371); details: protein: recombinant; tags: N-terminal GST; dsDNA, one strand shown
T4 sequence: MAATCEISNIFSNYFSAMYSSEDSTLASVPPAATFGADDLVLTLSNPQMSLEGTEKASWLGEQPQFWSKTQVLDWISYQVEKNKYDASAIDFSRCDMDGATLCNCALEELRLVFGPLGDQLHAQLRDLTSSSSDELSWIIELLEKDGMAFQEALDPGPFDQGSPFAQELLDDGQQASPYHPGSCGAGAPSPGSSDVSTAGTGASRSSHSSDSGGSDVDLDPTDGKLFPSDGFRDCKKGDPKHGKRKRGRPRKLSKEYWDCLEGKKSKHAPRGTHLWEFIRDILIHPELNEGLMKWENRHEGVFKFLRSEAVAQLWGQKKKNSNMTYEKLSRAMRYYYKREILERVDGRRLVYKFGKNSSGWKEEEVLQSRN
Method in brief: as §1

CRX = CRX (Homo sapiens, UniProt O43186 1-299); details: protein: recombinant; tags: N-terminal GST; dsDNA, one strand shown
CRX, sequence (O43186 whole entry): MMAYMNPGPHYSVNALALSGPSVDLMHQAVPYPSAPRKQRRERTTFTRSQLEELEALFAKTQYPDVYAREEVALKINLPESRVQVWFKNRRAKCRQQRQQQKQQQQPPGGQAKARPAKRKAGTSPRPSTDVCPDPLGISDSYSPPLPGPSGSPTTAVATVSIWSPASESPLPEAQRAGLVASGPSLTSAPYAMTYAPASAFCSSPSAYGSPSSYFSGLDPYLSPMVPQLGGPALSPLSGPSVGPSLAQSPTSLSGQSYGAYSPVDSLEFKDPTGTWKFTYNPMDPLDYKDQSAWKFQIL
Method in brief: as §1

ETV1 = ETV1 (Homo sapiens, UniProt P50549 1-477); details: protein: recombinant; tags: N-terminal GST; dsDNA, one strand shown
ETV1, sequence (P50549 whole entry): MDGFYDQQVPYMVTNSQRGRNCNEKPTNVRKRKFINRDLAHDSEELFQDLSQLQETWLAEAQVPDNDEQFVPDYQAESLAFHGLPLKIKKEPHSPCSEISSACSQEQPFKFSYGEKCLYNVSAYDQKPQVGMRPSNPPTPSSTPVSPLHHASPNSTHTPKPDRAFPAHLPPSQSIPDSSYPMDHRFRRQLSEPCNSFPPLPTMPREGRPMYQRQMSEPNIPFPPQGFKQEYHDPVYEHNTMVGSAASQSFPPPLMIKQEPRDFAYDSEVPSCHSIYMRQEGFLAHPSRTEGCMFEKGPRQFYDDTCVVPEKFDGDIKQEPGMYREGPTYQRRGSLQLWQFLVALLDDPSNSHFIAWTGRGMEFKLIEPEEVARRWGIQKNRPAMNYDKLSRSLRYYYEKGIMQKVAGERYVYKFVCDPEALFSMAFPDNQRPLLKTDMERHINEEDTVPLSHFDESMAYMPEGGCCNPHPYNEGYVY
Method in brief: as §1

ERF = target: T5, ERF (Homo sapiens, UniProt P50548 1-548); details: protein: recombinant; tags: N-terminal GST; dsDNA, one strand shown
T5 sequence: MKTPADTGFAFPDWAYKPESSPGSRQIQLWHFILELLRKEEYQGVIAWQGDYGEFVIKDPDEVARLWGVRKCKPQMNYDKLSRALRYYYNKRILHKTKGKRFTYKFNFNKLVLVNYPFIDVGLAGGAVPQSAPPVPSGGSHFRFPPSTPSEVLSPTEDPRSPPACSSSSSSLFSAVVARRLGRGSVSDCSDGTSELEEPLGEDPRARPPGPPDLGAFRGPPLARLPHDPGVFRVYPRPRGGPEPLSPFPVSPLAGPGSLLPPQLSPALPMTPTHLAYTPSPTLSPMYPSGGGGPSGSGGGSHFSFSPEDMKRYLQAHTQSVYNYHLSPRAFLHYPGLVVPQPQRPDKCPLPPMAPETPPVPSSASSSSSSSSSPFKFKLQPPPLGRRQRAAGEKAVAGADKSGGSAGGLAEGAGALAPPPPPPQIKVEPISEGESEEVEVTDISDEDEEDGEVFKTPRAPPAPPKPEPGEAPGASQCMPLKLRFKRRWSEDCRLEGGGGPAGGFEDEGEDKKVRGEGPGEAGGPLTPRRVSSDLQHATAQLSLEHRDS
Method in brief: as §1

ETS2 = target: T6, ETS2 (Homo sapiens, UniProt P15036 1-469); details: protein: recombinant; tags: N-terminal GST; dsDNA, one strand shown
T6 sequence: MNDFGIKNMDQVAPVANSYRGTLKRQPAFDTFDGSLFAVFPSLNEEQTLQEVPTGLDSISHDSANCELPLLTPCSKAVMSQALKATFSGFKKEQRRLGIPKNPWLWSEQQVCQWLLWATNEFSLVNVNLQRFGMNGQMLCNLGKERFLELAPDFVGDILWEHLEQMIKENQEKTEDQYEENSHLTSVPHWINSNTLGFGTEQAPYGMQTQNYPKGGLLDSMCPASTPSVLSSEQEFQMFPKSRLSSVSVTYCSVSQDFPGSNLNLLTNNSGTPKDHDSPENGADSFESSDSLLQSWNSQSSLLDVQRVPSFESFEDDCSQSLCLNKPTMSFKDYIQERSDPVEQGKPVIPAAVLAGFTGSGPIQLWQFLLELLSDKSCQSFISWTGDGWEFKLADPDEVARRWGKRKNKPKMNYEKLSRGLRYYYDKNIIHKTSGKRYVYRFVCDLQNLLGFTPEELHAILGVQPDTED
Method in brief: as §1

SPDEF = target: T7, SPDEF (Homo sapiens, UniProt O95238 1-335); details: protein: recombinant; tags: N-terminal GST; dsDNA, one strand shown
T7 sequence: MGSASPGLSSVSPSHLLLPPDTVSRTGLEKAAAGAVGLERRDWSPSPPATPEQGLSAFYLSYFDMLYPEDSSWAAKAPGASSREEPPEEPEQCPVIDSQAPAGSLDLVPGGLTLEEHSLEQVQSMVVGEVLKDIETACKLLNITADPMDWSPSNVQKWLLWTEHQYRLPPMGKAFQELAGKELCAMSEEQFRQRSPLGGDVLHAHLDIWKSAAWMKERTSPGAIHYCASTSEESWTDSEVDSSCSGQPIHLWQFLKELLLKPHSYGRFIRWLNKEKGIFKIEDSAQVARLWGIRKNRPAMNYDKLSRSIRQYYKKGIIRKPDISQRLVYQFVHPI
Method in brief: as §1

ETV7 = target: T8, ETV7 (Homo sapiens, UniProt Q9Y603 1-341); details: protein: recombinant; tags: N-terminal GST; dsDNA, one strand shown
T8 sequence: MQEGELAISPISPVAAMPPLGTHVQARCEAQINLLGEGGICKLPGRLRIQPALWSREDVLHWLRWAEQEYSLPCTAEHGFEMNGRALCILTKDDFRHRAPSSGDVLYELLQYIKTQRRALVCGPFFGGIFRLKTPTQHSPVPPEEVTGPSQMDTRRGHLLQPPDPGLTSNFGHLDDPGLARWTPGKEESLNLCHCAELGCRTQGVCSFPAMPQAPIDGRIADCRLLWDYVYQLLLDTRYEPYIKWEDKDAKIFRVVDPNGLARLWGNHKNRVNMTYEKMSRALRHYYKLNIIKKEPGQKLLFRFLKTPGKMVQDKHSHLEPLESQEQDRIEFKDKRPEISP
Method in brief: as §1

ELF5 = target: T9, ELF5 (Homo sapiens, UniProt Q9UKW6-2 1-255); details: protein: recombinant; tags: N-terminal GST; dsDNA, one strand shown
T9 sequence: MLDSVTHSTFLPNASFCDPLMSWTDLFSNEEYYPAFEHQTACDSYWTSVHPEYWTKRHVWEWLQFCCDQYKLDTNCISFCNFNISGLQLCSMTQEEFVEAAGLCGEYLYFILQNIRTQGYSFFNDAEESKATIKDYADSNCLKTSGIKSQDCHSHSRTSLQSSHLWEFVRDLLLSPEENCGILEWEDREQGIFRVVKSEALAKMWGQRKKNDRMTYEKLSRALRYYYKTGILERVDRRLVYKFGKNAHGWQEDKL
Method in brief: as §1

ETV3 = target: T10, ETV3 (Homo sapiens, UniProt P41162-2 1-143); details: protein: recombinant; tags: N-terminal GST; dsDNA, one strand shown
T10 sequence: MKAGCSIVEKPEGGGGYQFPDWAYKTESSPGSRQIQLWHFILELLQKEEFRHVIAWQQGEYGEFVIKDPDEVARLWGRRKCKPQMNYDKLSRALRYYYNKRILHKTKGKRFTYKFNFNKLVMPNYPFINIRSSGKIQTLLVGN
Method in brief: as §1

ETV6 = ETV6 (Homo sapiens, UniProt P41212 1-452); details: protein: recombinant; tags: N-terminal GST; dsDNA, one strand shown
ETV6, sequence (P41212 whole entry): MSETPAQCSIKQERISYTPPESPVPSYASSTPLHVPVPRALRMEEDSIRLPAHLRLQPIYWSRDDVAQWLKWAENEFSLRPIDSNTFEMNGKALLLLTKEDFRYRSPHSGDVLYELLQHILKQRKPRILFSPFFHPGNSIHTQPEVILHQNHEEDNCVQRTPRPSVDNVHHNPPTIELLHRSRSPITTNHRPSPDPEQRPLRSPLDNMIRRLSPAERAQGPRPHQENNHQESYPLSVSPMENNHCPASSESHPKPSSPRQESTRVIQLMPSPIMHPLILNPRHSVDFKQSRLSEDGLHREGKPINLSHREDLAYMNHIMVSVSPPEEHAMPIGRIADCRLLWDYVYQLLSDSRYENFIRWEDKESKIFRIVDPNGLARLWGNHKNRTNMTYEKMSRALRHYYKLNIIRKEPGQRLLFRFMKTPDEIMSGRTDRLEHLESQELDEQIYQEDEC
Method in brief: as §1

Sequence | binding signal (FEV) | binding signal (ETV5) | binding signal (HSF1) | binding signal (SPIC) | binding signal (ELF4) | binding signal (ELK4) | binding signal (ELF3) | binding signal (CRX) | binding signal (ETV1) | binding signal (ERF) | binding signal (ETS2) | binding signal (SPDEF) | binding signal (ETV7) | binding signal (ELF5) | binding signal (ETV3) | binding signal (ETV6)
AAGGTT | 1.02 fold enrichment (6-mer frequency, TF over GST control) | 1.01 fold enrichment (6-mer frequency, TF over GST control) | 1.27 fold enrichment (6-mer frequency, TF over GST control) | 1.03 fold enrichment (6-mer frequency, TF over GST control) | 1.09 fold enrichment (6-mer frequency, TF over GST control) | 1.12 fold enrichment (6-mer frequency, TF over GST control) | 1.35 fold enrichment (6-mer frequency, TF over GST control) | 1.17 fold enrichment (6-mer frequency, TF over GST control) | 1.07 fold enrichment (6-mer frequency, TF over GST control) | 1.01 fold enrichment (6-mer frequency, TF over GST control) | 1.08 fold enrichment (6-mer frequency, TF over GST control) | 1.02 fold enrichment (6-mer frequency, TF over GST control) | 1.15 fold enrichment (6-mer frequency, TF over GST control) | 1.1 fold enrichment (6-mer frequency, TF over GST control) | 1.07 fold enrichment (6-mer frequency, TF over GST control) | 1 fold enrichment (6-mer frequency, TF over GST control)
ATCAGC |  | 1.01 fold enrichment (6-mer frequency, TF over GST control) | 1.01 fold enrichment (6-mer frequency, TF over GST control) | 1 fold enrichment (6-mer frequency, TF over GST control) | 1.02 fold enrichment (6-mer frequency, TF over GST control) | 1.14 fold enrichment (6-mer frequency, TF over GST control) | 1.13 fold enrichment (6-mer frequency, TF over GST control) | 1.31 fold enrichment (6-mer frequency, TF over GST control) | 1.01 fold enrichment (6-mer frequency, TF over GST control) |  | 1.09 fold enrichment (6-mer frequency, TF over GST control) |  |  |  |  | 1.01 fold enrichment (6-mer frequency, TF over GST control)
